Screening results from PubChem.
hDAT+cocaine – changed hDAT dopamine uptake under cocaine IC80, either direction, primary screen, cocaine antagonist project, cell-based, LLC-PK1 hDAT, [14C]-dopamine uptake, MLSMR. 1.3% of 110,000 active. AID 449768, 2010. LLC-PK1 hDAT cells, [14C]-dopamine uptake with cocaine IC80; actives deviate in either direction. B-score at 10 µM;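 active = Z score or B-score, a plate-position-corrected score, falls beyond the plate's 99.7% confidence bounds, in either direction; inactive = both scores lie inside the 99.7% bounds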
EphB4 ephrin blk – EphB4-ephrin-B2 interaction antagonists, primary screen, biochemical, TNYL-RAW peptide probe, fluorescence polarization | Ephrin type-B receptor 4 (Homo sapiens), P54760 | EphB4 LBD / TNYL-RAW-Alexa532 peptide | inhibition, % at 7 µM | 0.15% of 97,000 active | AID 720, 2007;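 active = inhibition above the screen-wide mean inhibition plus 3 SD, cut at about 15% in these data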
Target sequence (P54760 whole entry, looked up, the tested form may be a part): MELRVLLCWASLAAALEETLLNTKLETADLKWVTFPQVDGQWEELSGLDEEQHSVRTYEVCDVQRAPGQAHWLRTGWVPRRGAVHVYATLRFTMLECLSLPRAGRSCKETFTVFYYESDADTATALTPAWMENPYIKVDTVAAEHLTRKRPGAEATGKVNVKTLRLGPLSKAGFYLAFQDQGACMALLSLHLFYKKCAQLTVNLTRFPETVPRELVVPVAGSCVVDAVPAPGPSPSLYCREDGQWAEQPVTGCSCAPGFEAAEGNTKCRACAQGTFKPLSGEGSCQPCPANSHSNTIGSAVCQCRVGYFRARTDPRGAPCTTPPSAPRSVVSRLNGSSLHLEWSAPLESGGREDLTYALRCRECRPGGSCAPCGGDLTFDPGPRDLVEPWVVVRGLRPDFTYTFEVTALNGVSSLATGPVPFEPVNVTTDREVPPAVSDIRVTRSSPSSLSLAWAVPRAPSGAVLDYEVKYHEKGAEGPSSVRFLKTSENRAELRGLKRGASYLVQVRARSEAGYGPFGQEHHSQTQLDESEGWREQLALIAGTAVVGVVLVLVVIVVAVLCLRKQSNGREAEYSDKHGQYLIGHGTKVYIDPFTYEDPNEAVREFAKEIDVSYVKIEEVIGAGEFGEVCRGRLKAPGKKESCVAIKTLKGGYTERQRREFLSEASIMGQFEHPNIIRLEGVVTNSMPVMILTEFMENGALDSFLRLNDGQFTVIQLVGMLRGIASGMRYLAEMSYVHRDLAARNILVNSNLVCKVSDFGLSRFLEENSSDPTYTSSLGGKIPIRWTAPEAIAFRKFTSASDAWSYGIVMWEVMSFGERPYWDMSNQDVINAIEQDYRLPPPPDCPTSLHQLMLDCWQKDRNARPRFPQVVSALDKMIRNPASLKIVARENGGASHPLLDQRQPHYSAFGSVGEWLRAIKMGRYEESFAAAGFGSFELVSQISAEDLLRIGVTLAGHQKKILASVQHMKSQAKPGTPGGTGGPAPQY
D1 mod – D1 CRE-luciferase signal change, two-sided – cell-based, HEK293 D1, dopamine EC30, D1 allosteric modulator project, primary screen; B-score at 10 µM; 5.9% of 58,000 active; D(1A) dopamine receptor (Homo sapiens), P21728; dopamine EC30 potentiation; actives deviate in either direction;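 active = luminescence count or its row- and column-corrected plate score outside the 99.7% band of the plate's sample wells, on either side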
Of the large screens only hits and unclear results are named; the others gave an inactive call. The entries come from a sample that favours hits as a whole.

N#Cc1nc(-c2ccccc2)oc1N1CCCCC1	none (no result: EphB4 ephrin blk)
COC(=O)C1=C(C)N(C)C(C)=C(C(=O)OC)C1c1ccsc1	none
O=C(c1ccc(Br)o1)N1CCN(C/C=C/c2ccccc2)CC1	D1 mod -3.7
CCCNc1cc(C)oc(=O)c1C(=O)CCC	none (no result: D1 mod)
Cc1c(C#N)c(N=CN(C)C)c(C(=O)c2ccc(Br)cc2)n1-c1ccc(Cl)cc1	none (no result: D1 mod)
COc1nc(C)ccc1-c1noc(-c2ccccn2)n1	D1 mod -4.1
C/C(Cl)=C/CSc1nc2c(c(=O)[nH]c(=O)n2C)n1C(C)C	D1 mod 7.9
CC1CCN(C(=S)c2ccc3c(c2)OCO3)CC1	none (no result: D1 mod)
Cc1ccc2nc(Nc3ncc4c(n3)CCCC4=O)nc(C)c2c1	none (no result: hDAT+cocaine, EphB4 ephrin blk)
Cc1cc(C(=O)CN2C(=O)NC(c3ccccc3)(c3ccccc3)C2=O)c(C)n1Cc1ccccc1	EphB4 ephrin blk 19.8 (no result: D1 mod)
c1cc(CSc2nnc(-c3ccc4c(c3)OCO4)o2)ccn1	none
CC1(C)Nc2ccccc2N(CC(=O)N2CCCCC2)C1=O	hDAT+cocaine 1.4
Cn1c(=O)[nH]c(=O)c2c1nc(N1CCCCCC1)n2Cc1cccc2ccccc12	none (no result: D1 mod)
O=C(CCCNS(=O)(=O)c1cccc2nsnc12)NCCc1ccccc1	D1 mod -4.02
O=C(OC1C[C@@H]2CC3C[C@H](C1)N2CC3=O)c1c[nH]c2ccccc12 (some centres undefined)	none (no result: EphB4 ephrin blk, D1 mod)
Cc1c(NC(=O)OCCNC(=O)COc2c(Cl)cccc2Cl)sc(=S)n1C	none (no result: D1 mod)
Cc1ccccc1Nc1c(N)c(=O)oc2ccccc12	hDAT+cocaine -7.7 (no result: D1 mod)
O=C1CC(c2ccncc2)c2cc3c(cc2N1)OCCO3 (centres undefined)	none
COC(=O)C1=C[C@@H](C(=O)OC)[C@@H]2C3=C(C(=O)[C@]2(CC(C)C)NC(=O)c2ccccc2)[C@H](C)n2c(=O)n(-c4ccccc4)c(=O)n2[C@@H]3C1	hDAT+cocaine -2.53 (no result: EphB4 ephrin blk, D1 mod)
COC(=O)Cn1cnc(=O)c(C#N)c1/C=C/N(C)C	D1 mod -4.72
COC(=O)C1=C[C@@H](C(=O)OC)[C@@H]2C3=C(C(=O)[C@@]2(C)NC(=O)c2ccccc2)[C@H](c2ccccc2)n2c(=O)n(-c4ccccc4)c(=O)n2[C@@H]3C1	none (no result: EphB4 ephrin blk, D1 mod)
Cc1ccc2nc(-c3cc(N)cc(N)c3)oc2c1	none (no result: D1 mod)
Cc1nc2oc3c(NCc4ccccc4)ncnc3c2c2c1COC(C)(C)C2	D1 mod 8.47 (no result: hDAT+cocaine)
COc1ccc(C(=O)Nc2cc(C(F)(F)F)ccc2Cl)cc1OC	none (no result: D1 mod)
COc1ccc(CNC(=O)C(c2ccc(C)o2)N(Cc2cccs2)C(=O)Cc2cccs2)cc1 (centres undefined)	none (no result: D1 mod)
S=C(Nc1ccccn1)c1ccccn1	hDAT+cocaine 2.4, D1 mod -2.6
c1ccc(Nc2nc(N3CCOCC3)nc(N3CCOCC3)n2)cc1	none
COc1ccc2[nH]cc(CCNC(C)=O)c2c1	none (no result: EphB4 ephrin blk, D1 mod)
O=C1c2ccccc2S(=O)(=O)c2cc(C(=O)N3CCC(N4CCCC4)CC3)ccc21	none (no result: EphB4 ephrin blk, D1 mod)
O=C(Nc1ccc(OC(F)F)cc1)Nc1cccc(C(F)(F)F)c1	none (no result: D1 mod)
Cc1cccc(OCc2nc(-c3nonc3N)no2)c1C	none (no result: EphB4 ephrin blk)
Cc1cccc(NC(=O)CCNS(=O)(=O)c2cccc3nsnc23)c1	hDAT+cocaine 1.81 (no result: EphB4 ephrin blk)
Cc1cccc2cc(C#N)c(N3CCN(C)CC3)nc12	D1 mod -2.21
CC(NC(=O)Cn1c(=O)[nH]c2ccsc2c1=O)C12CC3CC(CC(C3)C1)C2 (centres undefined)	none (no result: D1 mod)
COc1ccc(-c2nc3ccc(N4CCCC4)cc3c(=O)[nH]2)cc1OC	none (no result: hDAT+cocaine, D1 mod)
Cc1cccc(NC(=S)N2CCC(C(=O)c3ccc(F)cc3)CC2)c1C	none (no result: D1 mod)
CCOC(=O)C1CCN(c2ncnc3c2oc2ccccc23)CC1	none
COc1cc(OC)c2c(-c3ccccc3)cc(=O)oc2c1C(CC(=O)N1CCCC1)c1ccc2c(c1)OCO2 (centres undefined)	hDAT+cocaine 2.09 (no result: EphB4 ephrin blk, D1 mod)
CCC(=O)N[C@@H]1CC(C(C)(C)NC(=O)CC)CC=C1C (some centres undefined)	hDAT+cocaine -9.91
C=CCn1c(-c2ccc(N)cc2)nc2ccccc21	none
CC(C)(C)NCC(O)c1ccc(O)c(CO)c1 (centres undefined)	none (no result: EphB4 ephrin blk, D1 mod)
O=S(=O)(c1cccc(Cl)c1Cl)N1CCCCC1	none
Brc1ccc(-c2nnc3sc(CN4CCc5ccccc5C4)cn23)cc1	none (no result: hDAT+cocaine, EphB4 ephrin blk)
Cc1ccc2cc(C(c3nnnn3C3CCCC3)N3CCN(c4ccc(F)cc4)CC3)c(=O)[nH]c2c1 (centres undefined)	hDAT+cocaine 3.7
O=S(=O)(c1ccc(SCCO)nc1)N1CCCC1	none
O=C(Nc1nncs1)c1ccc(S(=O)(=O)c2ccccc2)cc1	hDAT+cocaine -8.73
CC1(C)Nc2ccccc2N(CCC(=O)N2CCOCC2)C1=O	hDAT+cocaine 1.6
CCOC(=O)C[C@H]1c2ccc(C(F)(F)F)cc2S(=O)(=O)N1c1cccc(OC)c1	none (no result: EphB4 ephrin blk, D1 mod)
CC1(C)CC(=O)C(C(c2cccnc2)C2C(=O)CC(C)(C)CC2=O)C(=O)C1	D1 mod -5.5
Cc1cc2cc(CCNC(=O)c3c(-c4ccccc4Cl)noc3C)c(=O)[nH]c2cc1C	D1 mod -3.74 (no result: EphB4 ephrin blk)
CN1CCN(c2ccc(Cl)cc2NC(=O)c2ccc(S(=O)(=O)N(C)C)cc2)CC1	none (no result: D1 mod)
COc1ccc2c(C)c(Cl)c(=O)oc2c1	none
CN(Cc1ccccc1)c1nc2c(c(=O)[nH]c(=O)n2C)n1CCSc1ncccn1	none (no result: hDAT+cocaine, D1 mod)
CC[C@@H]1C=C(C)C[C@H](C)C[C@H](OC)[C@H]2O[C@@](O)(C(=O)C(=O)N3CCCC[C@H]3C(=O)O[C@H](/C(C)=C/[C@@H]3CC[C@@H](O)[C@H](OC)C3)[C@H](C)[C@@H](O)CC1=O)[C@H](C)C[C@@H]2OC	none (no result: EphB4 ephrin blk, D1 mod)
COc1ccccc1-c1noc(-c2ccncc2)n1	none
Cc1onc(-c2ccccc2Cl)c1C(=O)N1CCc2ccccc21	D1 mod -2.8
COC(C[C@H]1O[C@H]1[C@H](O)[C@H](C)OCc1ccccc1)OC	none (no result: EphB4 ephrin blk, D1 mod)
CCN(CC1COc2ccccc2O1)C(=S)Nc1ccccc1 (centres undefined)	none (no result: D1 mod)
CN(C(=S)NC1=CCS(=O)(=O)C1)C1CCCCC1	none (no result: D1 mod)
CN(C(=O)CCN1C(=O)C(C)(C)Nc2ccccc21)c1ccccc1	none
CCOC(=O)c1cnn(-c2ncnc3c2oc2ccccc23)c1N	D1 mod -3.7 (no result: EphB4 ephrin blk)
COc1ccc(C(=O)Nc2nnc(-c3ccco3)s2)cc1	none (no result: D1 mod)
CC1(OC(=O)CCc2ccccc2)C(=O)C=C2C=C(c3ccc(C#N)cc3)N(CCc3c[nH]c4ccccc34)C=C2C1=O (centres undefined)	none (no result: EphB4 ephrin blk, D1 mod)
Cc1cc(C(=O)NCc2cc(C)n(C)n2)sc1-c1ccccc1	D1 mod -3.2
CCCCn1c(SCn2nnc3ccccc3c2=O)nc2cc(C(=O)OC)ccc2c1=O	none (no result: hDAT+cocaine, EphB4 ephrin blk)
Cc1cccc(N(C)S(=O)(=O)c2cccc3nsnc23)c1	none (no result: EphB4 ephrin blk)
CCOCCCn1c(=NC(C)=O)c(C(=O)OCC)cc2c(=O)n3ccccc3nc21	none
Cc1cccc2cc(CN(CC3CCCO3)C(=O)NC3CCCCC3)c(=O)[nH]c12 (centres undefined)	none
